# Several values for one entry are separate records, joined by “and”; a condition that tells them apart may be missing. Equal entries are not always repeated. About 2,100 (0.66%) of roughly 320,000 compounds were called active. About 53% were inconclusive and are not listed. This is one part of a sample in which actives are shown more often than they occur. The call rests on the fitted dose curve; in most records, active means well fitted inhibition curve with a large enough effect in the signal ratio, with a control signal flat (not every such curve was filed as active); inconclusive means small, poorly fitted or top-dose-only effect, or effect the other way, or a change in a side signal; inactive means flat fitted curve, though single readings scatter; the % refers to the signal ratio.
# Assay: qHTS Assay for Lipid Storage Modulators in Drosophila S3 Cells;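 on cell number change: cells counted by Cell Tracker Red CMTPX staining in the red channel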; on lipid storage change, negative = inhibition: on the % scale 0 is the no-effect control and ±100 the full control effect
# Settings: BODIPY lipid droplet fluorescence, 18-24 h, cells fed with added oleic acid; cell number change: measured here: cell count max response; series mostly up to 46.1 µM
# Outline: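 Drosophila S3 cells got compounds at several concentrations plus oleic acid (400 uM solution). Laser-scanning cytometry with 488 nm excitation read lipid droplets at 500-530 nm and cells at 575-640 nm. Percent activity was relative to 20 uM Triacsin C.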
# Potency means the concentration at half of the fitted maximal effect.
SMILES,Potency,cell number change,"lipid storage change, negative = inhibition"
CCCC1(c2ccccc2)NC(=O)N(CC(=O)c2[nH]c(C)c(C(=O)OCC)c2C)C1=O (stereo not drawn),8.2 µM (active),-26.5%,–
COc1cccc(NC(=O)COC(=O)CCS(=O)(=O)c2ccc(C)cc2)c1,inactive,–,–
CCC(C)NC(=O)CSc1c2c(nc3ccccc13)CCCC2 (stereo not drawn),inactive,-7.84%,–
COc1cccc(CC(NC(C)=O)C(=O)NC2CCN(C(=O)Nc3ccc(C)cc3)CC2)c1 (stereo not drawn),inactive,-3.63%,–
CSc1nnc(N2C(=O)C(O)=C(C(=O)c3ccco3)C2c2ccc(F)cc2)s1 (stereo not drawn),inactive,-4.48%,–
Cc1cnc(C(=O)Nc2cccc(-c3nnc4n3CCCCC4)c2)cn1,inactive,3.24%,–
CCOc1ccc(N2C(=O)C3ON(c4ccccc4)C(c4ccco4)C3C2=O)cc1 (stereo not drawn),inactive,-16.3%,–
Cc1ccc(S(=O)(=O)Nc2ccc(-c3ccc4nncn4n3)cc2)cc1,inactive,-22.1%,–
O=C(Nc1ccc2ccccc2c1)c1ccc(Cl)cc1,1.3 µM (active),-18.8%,–
CC1CCCCN1C(=O)Cn1c(=O)n(CCC(=O)NCc2ccco2)c(=O)c2sccc21 (stereo not drawn),inactive,-5.81%,–
CN1CCN(C(=O)/C=C/c2ccc([N+](=O)[O-])o2)CC1,32.6 µM (active),-21.6%,–
O=C(Cc1ccc(S(=O)(=O)N2CCOCC2)s1)Nc1ccc2c(c1)CCC2,inactive,-23.1%,–
O=C(Cn1nnc(-c2cccs2)n1)NCc1ccco1,inactive,14.3%,–
C/C=C/C(=O)N1CC2(CC(c3cccc(NC(=O)CCCCC)c3)=NO2)C[C@H]1C(N)=O (stereo partly drawn),inactive,7.84%,–
CCOc1ccc(N(CC(=O)NCC2CCCO2)S(=O)(=O)c2ccc(OC)c(OC)c2)cc1 (stereo not drawn),inactive,14.4%,–
COc1ccc(NC(=O)COc2ccc3c(c2)CCC3)cc1,8.2 µM (active),–,–
CCOC(=O)Cc1csc(NC(=S)NC(=O)c2ccc(C)cc2)n1,inactive,12.7%,–
CC(=O)c1c(C)[nH]c(C(=O)OCC(=O)N2CC(=O)Nc3ccccc32)c1C,inactive,17.6%,–
Cc1nc(C)c(C(=O)OCC(=O)NCc2ccccc2)s1,1.16 µM (active),2.69%,–
CSC1=NNC(c2ccc(C(C)(C)C)cc2)=NN1,inactive,21%,–
COc1ccc(Nc2nnc(-c3ccc(O)cc3)c3ccccc23)cc1,inactive,–,–
COc1ccccc1NS(=O)(=O)c1cccc(C(=O)NCC2(N(C)C)CCCCC2)c1,inactive,16.3%,–
COCCNC(=S)Nc1ccc(S(=O)(=O)Nc2ncccn2)cc1,inactive,–,–
Cc1c2ccccc2nc2c(F)c(NC(C)C)c(F)c(F)c12,20.6 µM (active),-3.77%,–
CS(=O)(=O)c1ccc(N2CCOCC2)c(S(C)(=O)=O)c1,inactive,4.86%,–

SMILES,Potency,cell number change,"lipid storage change, negative = inhibition"
COc1cccc(NC(=O)C(C)Sc2nnc(C3CC3)n2C2CC2)c1 (stereo not drawn),inactive,-1.32%,–
COCCCn1c(=O)c2sccc2n2c(CCCC(=O)NCc3ccccc3)nnc12,inactive,12.6%,–
CC(=O)OCC(OC(C)=O)C(OC(C)=O)C(OC(C)=O)C(=O)Nc1ccccc1 (stereo not drawn),inactive,13.3%,–
O=C(O)C1CCCN1S(=O)(=O)c1ccccc1 (stereo not drawn),inactive,14%,–
Nc1cccnc1Sc1cccc(Cl)c1,inactive,-17.5%,–
CCCCC[C@H](O)/C=C/[C@@H]1[C@@H](C/C=C\CCCC(=O)OC)[C@@H](O)C[C@H]1O,inactive,2.9%,–
COc1ccc(OC)c(CN2CCN(CCCc3ccccc3)C(CCO)C2)c1 (stereo not drawn),inactive,25.4%,–
O=C(c1ccc(S(=O)(=O)NCc2ccco2)cc1)N1CCN(Cc2ccccc2F)CC1,inactive,-10.8%,–
CCN1CCN(CC(=O)Nc2ccc(OC(F)(F)F)cc2)CC1,inactive,-11.2%,–
CCCNS(=O)(=O)c1cccc2cccnc12,–,2.48%,-0.974% [at 9.22 µM] (inactive)
Cc1cccc(NC(=O)C2CCCN2C(=O)NC2CCCCC2)c1 (stereo not drawn),–,-1.91%,9.23% [at 9.22 µM] (inactive)
CCOC(=O)N1CCC(NC(=O)c2ccc3c(c2)N(C)C(=O)/C(=C/c2cccc(OC)c2)S3)CC1,2.91 µM (active),-26%,–
Cc1ccccc1NC(=S)NC(C)CCc1ccccc1 (stereo not drawn),inactive,-4.86%,–
CN(c1ccccc1)S(=O)(=O)c1ccc(C(=O)NCc2ccccc2F)cc1,13 µM (active),-21.4%,–
O=c1ccc2c([nH]1)CCCCCCCCCC2,inactive,10%,–
Cc1ccc(NC(=O)COC(=O)C2CCC(=O)N2)c(S(=O)(=O)N2CCOCC2)c1 (stereo not drawn),3.66 µM (active),2.3%,–
O=C(c1ccc(N2CCN(C(=O)c3ccccc3Br)CC2)cc1)c1cccc(F)c1,inactive,-10.8%,–
O=C(CSc1nc2ccccc2o1)Nc1nncs1,16.4 µM (active),24.7%,–
O=C(O)CCCN1C(=O)/C(=C/c2ccncc2)SC1=S,inactive,-13%,–
COc1ccc(N2CCN(CC(O)COc3ccc4c(c3)CCC4)CC2)cc1 (stereo not drawn),inactive,10.4%,–
CN(C)c1cccc(C(=O)NCc2ccccc2Cl)c1,inactive,–,–
O=C(Nc1cc(Cl)ccc1Oc1ccccc1)C1=COCCO1,inactive,-27.8%,–
CC(C)(CO)N=C1NS(=O)(=O)c2cc([N+](=O)[O-])ccc21,inactive,2.18%,–
CCn1c(=O)c2cc(C(=O)NCC(OC)OC)sc2c2ccccc21,inactive,25.4%,–
COc1ccc(CNC(=O)CCn2c(=O)c3cccn3c3ccc(F)cc32)cc1,5.8 µM (active),-3.83%,–

SMILES,Potency,cell number change,"lipid storage change, negative = inhibition"
COc1ccccc1-c1nn(-c2ccccc2)cc1C(=O)N1CCN(C(=O)c2ccco2)CC1,inactive,3.39%,–
Cc1cccc(NC(=O)c2ccc(-c3ccccc3[N+](=O)[O-])o2)c1,inactive,15.3%,–
O=S(=O)(NCC(c1cccs1)N1CCc2ccccc2C1)c1ccccc1 (stereo not drawn),–,2.02%,-15.3% [at 0.0737 µM] (inactive)
COc1ccc(S(=O)(=O)NC(C)C(=O)Nc2ccccc2F)cc1 (stereo not drawn),inactive,4.07%,–
Cn1c(C(=O)OCC(=O)NCC2CCCO2)cc2sccc21 (stereo not drawn),inactive,0.161%,–
O=C(N/N=C/c1ccncc1)c1ccc2c(c1)OCO2,inactive,-3.13%,–
O=C(NCCN1CCCC1)C1CCN(S(=O)(=O)N2CCC3(CC2)OCCO3)CC1,29.1 µM (active),-14.5%,–
CC(=O)Nc1ccc(NC2=CC(=O)c3ccccc3C2=O)cc1,inactive,4.49%,–
CCS(=O)(=O)c1nc(S(=O)(=O)c2ccc(C)cc2)c(NCc2ccccn2)s1,inactive,2.5%,–
COc1ccccc1CNC(=O)Cn1cccc1C(=O)c1ccccc1C,inactive,-15.2%,–
CCOc1ccccc1CNC(=O)c1ccc(Sc2ccc(Cl)cc2)c(NC(C)=O)c1,inactive,7.67%,–
CN(C)c1ccc(S(=O)(=O)NCC(=O)NCc2ccccc2)cc1[N+](=O)[O-],inactive,21.7%,–
CC(NC(=O)CSc1n[nH]c(=O)n1C1CC1)C12CC3CC(CC(C3)C1)C2 (stereo not drawn),inactive,7.42%,–
COc1ccc(Cc2c(Cl)ncnc2Cl)cc1,18.4 µM (active),-13.7%,–
O=C(CN(c1ccccc1)S(=O)(=O)c1ccccc1)N/N=C/c1ccco1,inactive,6.67%,–
COc1ccccc1C1NC(=O)NC(C)=C1C(C)=O (stereo not drawn),14.6 µM (active),6.66%,–
Cc1ccc(NC(=O)CC(C)CC2=NS(=O)(=O)c3ccccc3N2)cc1 (stereo not drawn),inactive,4.79%,–
CCCn1nc(C(=O)N2CCN(S(=O)(=O)c3ccc(C)c(C)c3)CC2)c2ccccc2c1=O,11.6 µM (active),29.1%,–
Cc1c(CNC(=O)C2CC2)c(-n2cccc2)n(Cc2ccccc2)c1C,inactive,18.9%,–
CC(C)C(C(=O)Nc1ccc2c(c1)OCO2)N1C(=O)c2ccccc2C1=O (stereo not drawn),inactive,-19.4%,–
Cc1ccc2cc(C(c3nnnn3C3CCCC3)N(Cc3ccccc3)Cc3ccco3)c(=O)[nH]c2c1 (stereo not drawn),inactive,-7.33%,–
Cc1ccc(N2CCN(S(=O)(=O)N3CCCCCC3)CC2)cc1Cl,inactive,8.56%,–
C/C(=N\NC(=O)c1nn(C)c(C)c1Br)c1ccc(NC(=O)C2CCCC2)cc1,inactive,-25.5%,–
CC(C)CC(c1nnnn1C1CCCC1)N1CCN(C(=O)c2ccco2)CC1 (stereo not drawn),inactive,-2.29%,–
Cc1ccc(NS(=O)(=O)c2ccc(Cl)s2)cc1S(=O)(=O)N(C)C,inactive,9.65%,–

SMILES,Potency,cell number change,"lipid storage change, negative = inhibition"
CCc1ccc(S(=O)(=O)/N=C2\C=C(Nc3ccc(O)cc3)C(=O)c3ccccc32)cc1,inactive,15.8%,–
COc1ccc(NC(=O)Nc2ccc(OC)cc2)cc1,inactive,-101%,–
O=C1Nc2ccccc2C1(O)Cc1ccccn1 (stereo not drawn),inactive,-9.38%,–
Cc1ccc(S(=O)(=O)Cc2nnnn2-c2ccccc2)cc1,inactive,-3.66%,–
CCOC(=O)N1CCN(S(=O)(=O)c2ccc3c(c2)SC(C)C(=O)N3)CC1 (stereo not drawn),inactive,-22.8%,–
CSS(=O)(=O)c1cccc2cccnc12,2.59 µM (active),-61.8%,–
COc1cc(COC(=O)c2cnc(C)cn2)c(OC)cc1Br,0.517 µM (active),4.62%,–
O=C(CN1C(=O)c2cccnc2Oc2ccc(Cl)cc21)NCCc1ccccc1,inactive,10.9%,–
CCc1ccc(C(=O)COC(=O)CNC(=O)COc2ccccc2)cc1,inactive,-0.597%,–
COc1ccnc(Oc2cc(Cl)cc(Cl)c2)c1C#N,inactive,16.7%,–
CCCCCCCCCCOC(=O)c1csc2nnsc12,inactive,6.22%,–
CC(=O)NC(c1ccccc1)c1c(O)ccc2ccccc12 (stereo not drawn),inactive,0.433%,–
COc1cccc(C(=O)Nc2cccc(-c3ccccc3)c2)c1,1.46 µM (active),5.29%,–
COc1ccc(N(CC(=O)NCCSC2CCCCC2)S(=O)(=O)c2ccccc2)cc1OC,inactive,-12.6%,–
O=C(NNC(=O)c1cnccc1C(F)(F)F)c1ccccc1,inactive,8.28%,–
Cc1ccc(-c2nnc(Sc3nc4ccccc4o3)c3ccccc23)cc1,inactive,-15.3%,–
CCOc1ccc(NC(=O)[C@@H](NC(=O)c2ccco2)C(C)C)cc1,inactive,4.17%,–
C[C@]12C=CC(=O)C=C1CC[C@@H]1[C@@H]2C(=O)C[C@@]2(C)[C@H]1CC[C@]2(O)C(=O)CO,inactive,21.3% and -3.16%,–
CC(Oc1ccc(C(=O)c2ccccc2)cc1)C(=O)N1CCOCC1 (stereo not drawn),inactive,–,–
O=C(COC(=O)c1ccc(Cl)c(S(=O)(=O)N2CCCCC2)c1)NCC1CCCO1 (stereo not drawn),inactive,18.1%,–
O=C(COC(=O)C1CCC(=O)N1)Nc1ccc(Cl)cc1Cl (stereo not drawn),inactive,-17%,–
O=C(CSc1nc(O)cc(=O)n1-c1ccccc1)c1ccc(Br)cc1,–,-4.08%,26.5% [at 9.22 µM] (inactive)

# — PubChem BioAssay AID2685 (National Center for Advancing Translational Sciences (NCATS), 2010)
